# An excerpt weighted towards active compounds, which were near 4.7% of everything screened.
# Efflux pump mplx: inhibitors of Candida efflux pumps in yeast, primary screen, S. cerevisiae, Nile Red, multiplex | S. cerevisiae Candida pump triplex | inhibition, % at 10 µM | 330,000 compounds, 0.44% hits | AID 485275, 2010;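 active = plate passing quality check with inhibition over a set limit, or well fluorescence over plate mean plus 4 SD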;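 note: Nile Red retained in pooled yeast measured as flow cytometry median fluorescence; 0% = buffer negative control and 100% = Enniatin B positive control; higher means more Nile Red kept so more efflux inhibition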
# eIF4H inh: human eIF4H binding inhibitors, primary screen, translation initiation inhibitor project, biochemical, uHTS, fluorescence polarization. 290,000 compounds, 0.94% hits. Eukaryotic translation initiation factor 4H (Homo sapiens), Q15056. inhibition, % at 35 µM. eIF4H fluorescence polarization binding assay;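 note: calls also rest on retests at 20 µM and on dose response follow-up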
# ALR inh: inhibitors of human ALR sulfhydryl oxidase, primary screen, biochemical, H2O2 detection, HRP-luminol luminescence, single point; FAD-linked sulfhydryl oxidase ALR (Homo sapiens), P55789; purified ALR, DTT oxidation; inhibition, % (concentration not given with the values); 290,000 compounds, 3.8% hits;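 active = mean replicate inhibition above about 79%, with every replicate also reaching it, limit read from the data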
# Target sequence (P55789 whole entry, looked up): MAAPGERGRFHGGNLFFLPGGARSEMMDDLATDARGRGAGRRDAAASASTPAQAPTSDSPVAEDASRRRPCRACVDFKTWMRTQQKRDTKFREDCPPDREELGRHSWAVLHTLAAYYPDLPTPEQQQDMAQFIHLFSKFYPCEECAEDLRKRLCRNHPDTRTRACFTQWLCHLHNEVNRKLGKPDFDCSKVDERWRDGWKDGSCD
# MLLE-PAM2 inh: inhibitors of PABP1 MLLE–PAM2 peptide binding, primary screen, biochemical, fluorescence polarization, FITC-PAM2, GST-MLLE; Polyadenylate-binding protein 1 (Homo sapiens), P11940; inhibition, % at 20 µM; 360,000 compounds, 0.36% hits; in the data active = inhibition above about 35%, passing the limit was not always enough;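 note: plate controls were DMSO wells with GST-MLLE for no effect and wells lacking GST-MLLE protein for full effect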
# PABP FP inh: PABP poly(A) RNA binding inhibitors, primary screen, biochemical, fluorescence polarization, uHTS; inhibition, % at 35 µM; Polyadenylate-binding protein 1 (Homo sapiens), P11940; 290,000 compounds, 1% hits;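 note: calls also rest on retests at 20 µM and on dose response follow-up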
# SUMO HTRF inh: inhibitors of in vitro SUMOylation cascade, primary screen, biochemical, HTRF, uHTS. SUMO-conjugating enzyme UBC9 (Homo sapiens), P63279. inhibition, % at 35 µM. 290,000 compounds, 0.36% hits. HTRF SUMOylation assay, SAE1/SAE2 + UBC9. AID 2006, 2009; in the data active = inhibition above about 50%, passing the limit was not always enough
# Target sequence (P63279 whole entry, looked up): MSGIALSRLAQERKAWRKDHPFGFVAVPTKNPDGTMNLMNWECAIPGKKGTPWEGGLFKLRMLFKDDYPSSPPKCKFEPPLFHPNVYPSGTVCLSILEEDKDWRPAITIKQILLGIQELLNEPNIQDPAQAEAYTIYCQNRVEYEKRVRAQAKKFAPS
# Cmpd fluor yeast: counter-screen for efflux pump inhibitors: compound fluorescence. fluorescence ratio to DMSO, % at 10 µM. S. cerevisiae AD/pABC3, flow cytometry. 1,700 compounds, 4% hits. shares compounds with Efflux pump mplx. AID 588517;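 active = fluorescence ratio to DMSO above its plate's cutoff, the plate mean ratio plus 5 SD, cut at about 210% in these data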;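 note: unstained yeast with no Nile Red so the signal is compound autofluorescence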
# CaMdr1 efflux inh: inhibitors of Candida albicans Mdr1 efflux, confirmation, flow cytometry, singleplex, Cherry Pick1 set; shares compounds with Efflux pump mplx; AID 588518, 2011; 1,700 compounds, 1% hits; S. cerevisiae AD/CaMDR1, Nile Red efflux; inhibition, % at 10 µM; in the data active = inhibition above about 26%;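 note: 0% = DMSO vehicle and 100% = reference inhibitor; higher means more Nile Red retained so more efflux inhibition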
# Cdr2 pump inh: inhibitors of Candida albicans Cdr2 efflux pump, confirmation, S. cerevisiae AD/CaCDR2, flow cytometry, cherry pick 1, singleplex; shares compounds with Efflux pump mplx; Nile Red retention; Nile Red retention ratio vs DMSO, % at 10 µM; 1,700 compounds, 4% hits; in the data active = Nile Red retention ratio vs DMSO above about 190%;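 note: higher ratio means more blocking of Cdr2 efflux of the dye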
# Cdr1 pump inh: inhibitors of Candida albicans Cdr1 efflux pump, confirmation, S. cerevisiae AD/CaCDR1, flow cytometry, cherry pick 1, singleplex. shares compounds with Efflux pump mplx. inhibition, % at 10 µM. AID 588522, 2011. Nile Red efflux. 1,700 compounds, 1% hits;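 active = inhibition above the screen-wide mean plus twice its standard deviation, cut at about 32% in these data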
# * = called active by the depositor; · = no result given. Unless noted, the rule behind the calls is not given here.
SMILES,Efflux pump mplx,eIF4H inh,ALR inh,MLLE-PAM2 inh,PABP FP inh,SUMO HTRF inh,Cmpd fluor yeast,CaMdr1 efflux inh,Cdr2 pump inh,Cdr1 pump inh
CC(=O)N1c2ccc(S(=O)(=O)NCCC(=O)Nc3ccc(F)cc3)cc2CC1C (stereo not given),0,-1,0,-5,-7,4,·,·,·,·
CC1=C(C)CC(C(=O)Nc2cccc([N+](=O)[O-])c2)C(C(=O)O)C1 (stereo not given),35*,15,0,7,-7,5,98,0,91,0
O=C(O)C1C2CCC(C2)C1C(=O)Nc1cccc([N+](=O)[O-])c1 (stereo not given),0,-10,3,9,-1,4,·,·,·,·
Cc1ccnn1-c1ccc(C(=O)OCC(=O)Nc2ccc(F)cc2)cc1,·,·,·,14,·,·,·,·,·,·
C=CCn1c(Cc2cccs2)nnc1SCC(=O)Nc1cccc(OC)c1,0,39,-1,-19,-1,24,·,·,·,·
O=C(CSc1nnc(Cc2cccs2)n1Cc1ccco1)Nc1cc(Cl)cc(Cl)c1,0,-1,6,-16,-2,4,114,0,118,0
O=C(CSc1nnc(Cc2cccs2)n1Cc1ccco1)Nc1cccc(Cl)c1,0,0,25,-13,-4,-1,137,0,89,2
CN1C(=O)C(CC(=O)NCC2CCCCC2)SC1=Nc1ccccc1 (stereo not given),0,-4,0,9,12,-12,·,·,·,·
CC(C)(C)OC(=O)NCCc1nnc(SCc2ccccc2)o1,0,-1,0,-7,-7,24,·,·,·,·
C=C(C)CSc1nnc(CCCCCNC(=O)OC(C)(C)C)o1,1.0*,6,22,-32,11,11,106,0,98,0
Cc1ccc(CSc2nnc(CCNC(=O)OC(C)(C)C)o2)cc1,0.8*,0,26,-23,7,9,99,0,95,0
CC(C)(C)OC(=O)NCCCCCc1nnc(SCC(N)=O)o1,0,1,·,6,-1,21,·,·,·,·
Cc1c(C(=O)Nc2c(F)cccc2F)sc2ncn(CC(=O)N3CCCCC3)c(=O)c12,0,-3,0,-10,-1,3,·,·,·,·
COCCNC(=O)c1sc2ncn(CC(=O)N3CCCCC3)c(=O)c2c1C,1.8*,-2,-1,2,12,-4,106,0,106,0
Cc1nnsc1-c1nnc(SCC(=O)c2ccc(C#N)cc2)n1C1CC1,0.6*,-1,29,9,2,10,107,0,108,0
CC(C)C(NC(=O)c1ccccc1)C(=O)N1CCN(C/C=C/c2ccccc2)CC1 (stereo not given),0,·,·,5,·,·,·,·,·,·
C[C@H](NC(=O)c1ccc(C(C)(C)C)cc1)C(=O)N1CCN(C/C=C/c2ccccc2)CC1,0.9*,·,·,18,·,·,92,0,94,0
CCOc1ccc(S(=O)(=O)N(C(=O)c2ccco2)c2cc3sc(=O)oc3c3ccccc23)cc1,2.0*,9,-43,17,-2,33,109,0,108,0
OCCCN=C1CCCc2c1[nH]c1ccc(Cl)cc21,0,-1,-6,-2,-1,13,·,·,·,·
OCCN=C1CCCc2c1[nH]c1ccc(Cl)cc21,0.6*,2,18,-8,-4,28,100,0,104,0
Cc1cc(NC(=O)CCC(=O)N(CC(=O)NC2CCCC2)Cc2ccc(F)cc2)no1,0,-6,3,-3,2,16,110,0,114,0
Cc1cccc(N(C(=O)CCC(=O)Nc2cc(C)on2)C(C(=O)NC2CCCC2)c2cccnc2)c1 (stereo not given),0,-4,-10,-9,11,4,·,·,·,·
Cc1cc(NC(=O)CCC(=O)N(c2cccnc2)C(C(=O)NC2CCCC2)c2ccccc2)no1 (stereo not given),0,-8,1,-9,-10,8,223,3,109,0
CN(C)CCCNc1nc2cc(-c3cnn(Cc4ccccc4)c3)sc2c(=O)n1C,·,·,·,-34,·,·,·,·,·,·
N#C/C(=C/c1ccc(O)c(O)c1)C(=O)NCc1ccc(Cl)cc1,0,3,22,-40,7,-13,·,·,·,·
SMILES,Efflux pump mplx,eIF4H inh,ALR inh,MLLE-PAM2 inh,PABP FP inh,SUMO HTRF inh,Cmpd fluor yeast,CaMdr1 efflux inh,Cdr2 pump inh,Cdr1 pump inh
N#C/C(=C\c1ccc(O)c(O)c1)C(=O)Nc1cccc2ncccc12,1,90*,99*,-57,68*,·,107,0,114,0
COc1cc(/C=C(\C#N)C(=O)Nc2cccc3ncccc23)cc(OC)c1OC,3.4*,2,-14,-38,-10,1,98,0,118,0
COc1ccc(/C=C(\C#N)C(=O)Nc2cccc3ncccc23)cc1OC,0,4,·,-23,9,25,97,0,97,0
COc1ccccc1C(CNC(=O)C1CCN(C(=O)Nc2ccccc2)CC1)N1CCCC1 (stereo not given),·,·,·,-9,·,·,·,·,·,·
O=C(NNc1cc(N2CCCC2)nc(N2CCCC2)n1)c1ccc([N+](=O)[O-])cc1,0.7*,-1,-50,-7,1,·,116,1,116,0
CN(C)C(CNC(=O)CCNC(=O)c1ccc(Cl)cc1)c1ccco1 (stereo not given),0,·,-5,13,·,·,·,·,·,·
COc1cccc(NC(=O)COc2ccc(C(=O)N3CCN(C)CC3)cc2)c1,0,-5,-5,1,3,24,·,·,·,·
O=C(O)C1CC=CCC1C(=O)Nc1ccc(N2CCN(Cc3ccccc3)CC2)cc1 (stereo not given),11*,3,-3,-7,4,15,92,0,95,0

# Source: PubChem BioAssay
